Compound activity as filed in PubChem.
IkB sig inh = suppresses IkB signaling in ABC-DLBCL reporter cells; 110,000 compounds, 0.04% hits; Potency, µM (doses to about 57.1 µM); ABC-DLBCL IkBa-CBG/CBR dual luciferase ratio, 4 h; response scale: scaled: untreated 0%, proteasome inhibitor 100%; active means well fitted curve in the direction sought with a large enough effect in the signal ratio, not every such curve was filed as active; inconclusive means small, poorly fitted or top-dose-only effect, or a change in a side signal; the % refers to the signal ratio;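 further: the direction sought is a rising ratio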
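In this assay, an IκBα–CBG68 fusion accumulates when IKK-driven degradation is blocked; native CBR normalizes for cell number. OCI-Ly3 cells were treated 4 h with compound and doxycycline, then green and red light read after Chroma-Glo addition.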
IMPase cell inh = IMPase inhibition in cells | inhibition (IP1 accumulation), % at 46.1 µM | CHO-M1 cells, IP1 accumulation, HTRF TR-FRET ratio | 120,000 tested, under 10 active; active means well fitted curve in the direction sought with a large enough effect in the signal ratio, not every such curve was filed as active; inconclusive means small, poorly fitted or top-dose-only effect, or a change in a side signal; inactive means no such curve, though single readings can be large or run the other way; the % refers to the signal ratio;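 further: cells stimulated with carbachol in lithium chloride buffer; higher means more IMPase inhibition seen as more IP1 and lower FRET ratio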
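In this qHTS, compounds (final up to 46 uM) act on CHO-M1 cells that are then activated through the M1 receptor with carbachol, in pH 7.4 buffer containing 50 mM LiCl, for 30 min. IP1 accumulation is quantified by the IP-One immunoassay.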
p53ts 39C tox = kills p53ts cells at the nonpermissive temperature. Potency, µM (series often up to 46.1 µM), usual class: cytotoxic. 130,000 compounds, 1.5% hits. AID 902. H1299-p53A138V viability at 39C, ATP luminescence, 24 h; further: nearly all actives have a fitted effect of over 55% in size
Luciferase inh = blocks Photinus pyralis firefly luciferase activity; P08659; purified firefly luciferase, luminescence, 8 min; Potency, µM (series often up to 57.1 µM), most hits filed as inhibitors; 72,000 compounds, 2.2% hits; further: nearly all actives have a fitted effect of over 40% in size
Target sequence (P08659 whole entry, looked up): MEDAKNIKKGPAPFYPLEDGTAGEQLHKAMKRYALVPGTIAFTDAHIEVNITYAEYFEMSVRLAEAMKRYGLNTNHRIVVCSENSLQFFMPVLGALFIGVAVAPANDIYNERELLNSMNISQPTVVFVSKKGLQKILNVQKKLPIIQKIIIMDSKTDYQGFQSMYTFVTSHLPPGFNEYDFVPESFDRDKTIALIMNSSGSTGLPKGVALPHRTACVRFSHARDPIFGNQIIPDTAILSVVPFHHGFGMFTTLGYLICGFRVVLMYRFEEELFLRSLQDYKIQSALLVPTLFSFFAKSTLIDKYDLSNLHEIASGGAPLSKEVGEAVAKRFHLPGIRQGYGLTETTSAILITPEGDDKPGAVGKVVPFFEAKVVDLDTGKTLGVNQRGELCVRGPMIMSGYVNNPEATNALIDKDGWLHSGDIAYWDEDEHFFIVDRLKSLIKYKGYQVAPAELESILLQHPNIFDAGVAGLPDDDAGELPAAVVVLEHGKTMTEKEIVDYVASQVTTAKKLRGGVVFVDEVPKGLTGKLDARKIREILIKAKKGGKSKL
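Titration-based qHTS; buffer 50 mM imidazole pH 7.2, 50 mM KCl, 7 mM MgCl2, 10 uM ATP, 0.01% Tween 20, 0.05% BSA; luciferase/luciferin detector mix added after compound; 8 min, ambient; luminescence.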
Hsp90 Hop PPI = changes Hsp90-Hop TPR2A binding signal, up or down. AID 595. AlphaScreen TPR2A-His6 binding biotin-Hsp90 C-terminal peptide. Potency, µM (series often up to 57 µM). 71,000 compounds, 0.44% hits; active means well fitted curve in either direction with a large enough effect; inconclusive means small, poorly fitted or top-dose-only effect, or another doubt
p53ts 32C kill = p53ts cell cytotoxicity, permissive temperature; Potency, µM (doses to about 46.1 µM), actives largely listed as cytotoxic; 130,000 compounds, 0.93% hits; AID 924; H1299-p53A138V at 32C, ATP luminescence viability, 24 h; further: nearly all actives have a fitted effect of over 55% in size
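Viability by ATPlite luminescence after 24 h compound treatment (up to 46 uM) at the permissive 32C. Cells are H1299 carrying p53 A138V. Scale runs from DMSO basal to 100 uM tamoxifen as full kill; AC50 from Hill fits.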
Hsp90-TPR2A inh = confirmation and counter-screen of Hsp90 TPR2A co-chaperone interaction disrupters. 45 compounds, 100% hits. shares compounds with Hsp90 Hop PPI. activity, negative = inhibition, % at 40 µM or 46 µM, hits read low. AlphaScreen TPR2A-His6 / biotin-Hsp90 peptide binding;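 active means compound lowering the Hsp90 and TPR2A binding signal, whether or not the linker counterscreen also flagged it as an artifact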
Numbers stand for hits; n = inactive; u = inconclusive; x = no result shown; + = active, no number; [ ] = dose if it differs, or a comment. This is one part of a sample in which hits are shown more often than they occur. Unless noted, the call rests on the fitted dose curve; in most records, active means well fitted curve in the direction sought with a large enough effect; inconclusive means small, poorly fitted or top-dose-only effect, or another doubt; inactive means no such curve, though single readings can be large; an effect the other way counts as inactive or inconclusive.

SMILES	IkB sig inh	IMPase cell inh	p53ts 39C tox	Luciferase inh	Hsp90 Hop PPI	p53ts 32C kill	Hsp90-TPR2A inh
Cn1nc(-c2ccccc2)nc2c(=O)n(C)c(=O)nc1-2	x	x	x	x	x	x	+
CCn1nc(-c2ccccc2)nc2c(=O)n(C)c(=O)nc1-2	u	n	4µM	n	1.3µM	0.63µM	+
c1ccc(CCN2CCCCCC2)nc1	n[11.4 µM]	x	n[9.22 µM]	n[11.4 µM]	n[11 µM]	n[9.22 µM]	x
N=C1c2ccccc2CN1NC(=O)c1ccc(Cl)cc1	x	n	x	x	x	x	x
CCCCCCCCCOc1ccc2[nH]cc(CCN)c2c1	u	n	32µM	n	n	u	x
CCCCCC[C@H]1C(=O)O[C@@H](C)[C@H](NC(=O)c2cccc(NC=O)c2O)C(=O)O[C@@H](C)[C@@H]1OC(=O)CC(C)C	n[11.4 µM]	x	x	n[11.4 µM]	n	x	x
O=C(CN1CCCC1=O)N1CCOCC1	n	n	n	n	n	n	x
Cc1nc2c(=O)n(C)c(=O)nc-2n(C)n1	x	n	2µM	x	x	1.1µM	+
